# Measured values reported in the supplement of paper PMC3334620.
# Whole data set: some 33,000 sequences, median “E-score (-0.5 to 0.5)” near -0.016, cut for the highest 2% near 0.31. The entries come from a sample that favours the highest values as a whole.
# Target: Cst6 (UniProt P40535)
# Assay: PBM E-score (8-mer binding enrichment) (E-score (-0.5 to 0.5)); higher = stronger / more preferred TF binding
# Settings: protein concentration: 200 nM; construct: GST-DNA-binding domain
# Outline: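 Each ungapped eight-base word and its reverse complement, pooled, received an E-score from the Universal PBM Analysis Suite. Underlying scans, normalised with masliner, recorded fluorescent anti-GST bound to GST-tagged yeast transcription factors. These were applied at about 100-200 nM to universal all-10-mer Agilent arrays double-stranded by primer extension.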
# UniProt P40535, sequence (P40535 whole entry): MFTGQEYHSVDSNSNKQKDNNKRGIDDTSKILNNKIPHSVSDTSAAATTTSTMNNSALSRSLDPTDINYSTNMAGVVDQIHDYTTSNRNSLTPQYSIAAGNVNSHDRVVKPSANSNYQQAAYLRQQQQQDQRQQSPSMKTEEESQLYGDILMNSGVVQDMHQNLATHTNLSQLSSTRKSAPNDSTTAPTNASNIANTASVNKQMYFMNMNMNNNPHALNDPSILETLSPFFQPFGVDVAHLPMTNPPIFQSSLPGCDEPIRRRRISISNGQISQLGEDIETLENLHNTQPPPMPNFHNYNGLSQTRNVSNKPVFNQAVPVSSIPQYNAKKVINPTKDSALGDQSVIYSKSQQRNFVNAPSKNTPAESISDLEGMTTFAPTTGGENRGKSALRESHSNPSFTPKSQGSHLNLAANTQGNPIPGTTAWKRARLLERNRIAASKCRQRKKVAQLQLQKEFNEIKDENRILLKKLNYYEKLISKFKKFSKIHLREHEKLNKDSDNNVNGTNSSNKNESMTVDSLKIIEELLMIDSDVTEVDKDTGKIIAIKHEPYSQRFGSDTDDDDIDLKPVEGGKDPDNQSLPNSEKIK
row,Sequence,PBM E-score
1,ATTATGAG,0.22
2,ATTGATGA,0.296
3,AACAAGAA,0.237
4,ATAAGAGA,0.217
5,TAATGATA,0.387
6,CCATGGCG,0.102
7,ATTCTGAC,0.181
8,AAATGGCG,0.142
9,CTAATATA,0.302
10,AAACGGCT,0.105
11,AATTTCGG,0.127
12,ACGGGCAC,-0.105
13,GATGATCC,0.00428
14,ATTTAATA,0.338
15,AATATGAC,0.35
16,GTTTTAAA,0.196
17,AGTTGACG,0.324
18,CGATTGAG,-0.0697
19,AATGAAAA,0.236
20,AAGGTGAC,0.243
21,AAATTCGC,0.211
22,CTCATGAG,0.079
23,ACACACAC,0.0991
24,CGTCAGAA,0.286
25,AGCGCCGC,0.309

row,Sequence,PBM E-score
1,GACGAAAA,0.329
2,ATGCCGTG,0.283
3,AAAGGCAC,0.189
4,AGTGGAGC,-0.165
5,GAGACGAA,-0.099
6,AGGGCATC,-0.0843
7,CAACCAAG,0.0364
8,ACGTGACA,0.248
9,AAATCCTA,0.0429
10,CATACATG,0.0541
11,CTTCGTAC,-0.193
12,ATCGTCAT,0.448
13,CCGTAAGA,-0.0536
14,ACGTTATC,0.269
15,ACGCTATC,0.093
16,CACGTCTA,-0.0114
17,AATTACGG,0.183
18,ACTCATCA,0.00088
19,CACGTAAA,0.181
20,ACGTCATC,0.497
21,GCGGCGTA,0.23
22,GTCATATA,0.377
23,GCAGCCCC,-0.349
24,CACGTCAG,0.449
25,CCCAATCG,-0.0318

row,Sequence,PBM E-score
1,TGATGTAA,0.488
2,CCTGACGA,0.182
3,GGTCAACC,-0.0743
4,CCTTCCGA,-0.149
5,GAATTCAC,0.0689
6,CAACGTTC,-0.13
7,ATGACGCA,0.485
8,CGTAATAC,0.366
9,CATCATCA,0.409
10,GGTACGAA,0.0828
11,CATATCCC,0.0321
12,GGTCATCA,0.247
13,TCCGTAAA,-0.0237
14,AAACTGAT,0.0925
15,TTAAATAA,0.18
16,CATATATA,0.272
17,CTTATTAA,0.141
18,GAACCAAA,-0.0818
19,ACAATGAT,0.269
20,CGTCAAGC,0.0721
21,CTGCTCCC,-0.174
22,ATGTCTGG,-0.0099
23,CTATCATC,0.0729
24,ATTGATTA,0.308
25,ATGCGTCA,0.444

row,Sequence,PBM E-score
1,ATGACTCA,0.309
2,GAGACCCC,-0.279
3,CGTCACGA,0.449
4,GATGATCA,0.171
5,CAGACTTA,-0.094
6,ATGAGACG,-0.0685
7,CTATGTCA,0.392
8,AATCCCTC,-0.0193
9,GAATGTGC,0.07
10,ATAGCCAA,0.0258
11,ACGGATTC,0.0332
12,AGTATATG,0.111
13,ACAATGAC,0.336
14,ATACAGGC,-0.121
15,GTAGGACA,-0.0243
16,ATATGATA,0.296
17,GGTGACCA,-0.0455
18,ATATAAAC,0.295
19,CGTATGAC,0.443
20,GTTTAATA,0.202
21,CAAGGATC,-0.012
22,ACGGCGTG,0.314
23,CGCCGTGA,0.221
24,CCGATAAA,0.0173
25,ACTCAAAC,0.158

row,Sequence,PBM E-score
1,CCTCATCC,-0.272
2,CCGTCACG,0.176
3,TGACAAAA,0.337
4,CAATACAA,0.15
5,CCGGTAGA,-0.132
6,ATGATATG,0.269
7,GACGATGA,0.301
8,CTAGTCAA,-0.127
9,AGCTTTTC,-0.00677
10,ATGTCTTC,-0.153
11,GAAAATTA,0.195
12,ACGCCGTA,0.349
13,CCATCATA,0.122
14,ATATGACC,0.108
15,CTCACGTA,-0.00865
16,GCGTAAAC,0.168
17,ACTTGCCC,-0.215
18,AGAGGATC,-0.18
19,CTTAGCAA,-0.0618
20,AGTGATAT,0.0988
21,CATGTAAC,0.014
22,CTCACCAC,-0.0767
23,CAGACATA,0.131
24,CATGACCC,-0.0425
25,ACCGGTGC,-0.105

row,Sequence,PBM E-score
1,ATTACGTG,0.46
2,GGAGACGA,-0.0641
3,GAAATAAC,0.148
4,AAAAATTC,0.186
5,GCATTCGA,-0.00988
6,GCATTAAA,0.163
7,ATGACTCC,0.0246
8,GGTAGGCA,-0.184
9,CCGGCATA,-0.15
10,CACACAGG,0.0469
11,CAGACGTC,0.113
12,ATTGGCGC,0.0493
13,GTGACATA,0.471
14,GTCATGAC,0.374
15,AATTTTAA,0.25
16,CCGTCCCC,-0.289
17,CACAGGAA,-0.0714
18,CAATATTG,0.306
19,AAAATGAC,0.327
20,AGGATCAG,-0.266
21,ATCAAGGA,-0.0436
22,CGCCCGCC,-0.129
23,CTAGATTC,-0.0987
24,AGACAACA,0.0611
25,GTTTATTA,0.164

row,Sequence,PBM E-score
1,CTGACATC,0.307
2,CAGGGTTA,-0.124
3,GTCAAGCA,-0.29
4,AGCTCATA,0.124
5,GCACTGTA,-0.00858
6,ATCAGACA,-0.00162
7,TACGAAAA,0.233
8,GTATGTTA,0.182
9,CGTCGTCA,0.258
10,GACATTTA,0.115
11,CATATTAA,0.234
12,ATGGCGTC,0.311
13,ACGTACGG,0.149
14,AGATGACC,0.0152
15,CCGTAAGC,-0.0303
16,ACGCTCCG,-0.119
17,TATATACA,0.161
18,AAACGCCG,0.36
19,AATAATTA,0.325
20,CTTCGAAG,-0.21
21,GGACGTAA,0.279
22,ACCACCGA,-0.145
23,CAATGATC,0.095
24,ACAATTAA,0.319
25,GTCCGAGA,0.0681

row,Sequence,PBM E-score
1,CCGGCGTC,-0.0641
2,TACTCCCA,-0.0234
3,CGCTGCAC,-0.0108
4,CGTGACAA,0.108
5,GACACGCC,0.0155
6,CTAAGACA,0.0903
7,GCGCCGCA,0.38
8,AAGTCTGC,-0.226
9,ATGCCGCA,0.353
10,ACCGTGAC,0.291
11,ACGGCGCC,0.364
12,CACTGACC,-0.133
13,CCGGTGAG,-0.116
14,GCTCAATA,0.0653
15,CATCGTCG,-0.112
16,AGTCTCAA,-0.217
17,AGATTACG,0.386
18,TCAATCGA,0.249
19,ATTATGAC,0.394
20,ATATGTCG,0.185
21,ACAATGAG,-0.0976
22,GATAATTA,0.322
23,AGTGACAT,0.459
24,AGGGCCTA,-0.327
25,GCTCGGCA,-0.0691

row,Sequence,PBM E-score
1,CGTCACAC,0.414
2,ATCATTGG,0.194
3,AGCCGTGC,0.24
4,AATAATAC,0.197
5,GTAATTAC,0.287
6,CGTAATTA,0.362
7,GAAAGGTC,-0.196
8,GAGCAGGA,-0.154
9,TGATGAAA,0.289
10,CAGTGACC,-0.0895
11,ATATGACG,0.472
12,CATGCCCC,-0.109
13,GATGATGA,0.319
14,CCCCTACG,-0.298
15,CTCGTCAG,0.127
16,ATCACCGA,0.212
17,CCTAATGC,-0.0866
18,CGGCCGCC,-0.0119
19,CCCAAGAC,-0.0855
20,AAATATCA,0.139
21,CATGACAA,0.14
22,CCTAACAG,0.00445
23,CCACGCAA,0.043
24,CATGATGC,0.28
25,ATGGAAAT,0.122

row,Sequence,PBM E-score
1,CATGATAC,0.251
2,AGATTGAG,0.228
3,ATTGAGCG,-0.0477
4,GACGTCGC,0.236
5,CATGATGA,0.342
6,AAGGTAAT,0.129
7,TAATAAAA,0.316
8,GGCATCAC,0.227
9,ACACGGCG,0.394
10,AAATTAGC,0.153
11,ATCGTCGC,-0.0136
12,ACGGTTCC,-0.0941
13,ATTCTCGC,-0.17
14,ACGAGTTA,0.0712
15,GCCGCCGA,0.0801
16,GTGCGTCA,0.432
17,TATGCTAA,0.0861
18,ACGTATAC,0.307
19,GTAATCAC,0.225
20,CCAAAGCC,-0.0189
21,CCATGACC,0.0749
22,GTACGTAA,0.449
23,GTTACGCA,0.266
24,GATGACTA,0.171
25,AGGTTCGC,-0.315

row,Sequence,PBM E-score
1,GAGTCAAC,-0.0954
2,AAATGACC,0.102
3,AATATTGG,0.0316
4,ACATAACA,0.227
5,AAAATTAA,0.115
6,ACGGGACG,-0.0627
7,CATTATCG,0.0831
8,GTGTAAGA,0.0158
9,CGATTACA,0.13
10,GAGGCGAA,0.0301
11,GCACTCTA,-0.0783
12,ACAAAAGT,0.164
13,AGAAAATG,0.0622
14,AGACATCA,0.0931
15,AAATTCGG,0.0235
16,ACCCCCCC,-0.357
17,CGGTCCGC,-0.198
18,CACGGCAG,0.142
19,TACCTAAA,0.14
20,AATGATGA,0.334
21,ATGATTAG,0.158
22,ATACGTAC,0.198
23,GACGACGC,0.074
24,AACGGCAG,0.134
25,CGTCACAA,0.4

row,Sequence,PBM E-score
1,AATCGTCC,-0.00977
2,GCTTCGAA,-0.0925
3,ACCTTGTA,0.0757
4,AGACCGTC,-0.127
5,ACGTAACC,0.414
6,GTAATATA,0.354
7,GGACGCAA,0.0196
8,GTGACTCA,0.228
9,CATCATGC,0.362
10,AATCATAG,0.189
11,ATTCGTCA,0.423
12,GTGACGCA,0.471
13,CACATCAG,-0.0727
14,ATGTAAAT,0.309
15,CCCAGGAA,-0.176
16,GCATCATA,0.339
17,CTGACGCC,0.119
18,ACGTACGT,0.311
19,GATAATAA,0.098
20,CACGTCCC,-0.216
21,GGTGGAGA,-0.338
22,ACGACGAC,-0.0559
23,TCATTGCA,0.321
24,ATAATCTA,0.0831
25,AAGAACAA,0.327

row,Sequence,PBM E-score
1,CGGGCGTC,-0.0942
2,AGATCACT,0.181
3,CCATCAAG,-0.165
4,CTTAATGC,0.142
5,CACGGCGC,0.357
6,AACATCAG,0.183
7,AGGTAACT,0.106
8,TAGCGTCA,0.399
9,AAATTACT,0.222
10,CGGGCCGA,-0.167
11,GGACGGAA,-0.119
12,TAGCGAGA,-0.0782
13,CTCCTCAG,-0.231
14,AGAGGTTC,-0.11
15,ATGCCACG,0.00475
16,ACGCGCGC,0.175
17,CTTATGAA,0.052
18,AGGTCATC,0.231
19,GACCTAAC,0.0894
20,AACCTTCG,0.0222
21,GGAAATGA,0.195
22,AGTCCCTG,-0.223
23,TATAGTAA,0.161
24,GCGGAAAA,0.17
25,GTGTCATA,0.249

row,Sequence,PBM E-score
1,GGCGTCAC,0.431
2,CTCATCAA,0.134
3,AATTAATT,0.311
4,CTCAGACC,-0.22
5,GCGGGGTA,-0.201
6,AGGGCTTG,-0.0617
7,ACAGTGAA,0.146
8,CCCGGTGC,-0.264
9,CCTCACAG,-0.0712
10,ACGATTCT,0.039
11,AACTTGCT,-0.117
12,CCCGCCGC,0.126
13,TCATAACA,0.311
14,TCACGTGA,0.1
15,GTGCGTAA,0.192
16,ATAAATTG,0.258
17,TGTCATAA,0.323
18,ATCGGCAT,0.23
19,AGGATACC,-0.251
